Test results reported in the supplement of paper PMC8728848.
This is one part of a sample in which the strongest signals are shown more often than they occur.

B1: F17bG (Escherichia coli), Q47200 (protein)
chain: MTNFYKVFLAVFILVCCNISHAVVSFIGSTENDVGPSQGSYSSTHAMDNLPFVYNTGYNIGYQNANVWRIGGGFCVGLDGKVDLPVVGSLDGQSIYGLTEEVGLLIWMGDTNYSRGTAMSGNSWENVFSGWCVGNYLSTQGLSVHVRPVILKRNSSAQYSVQKTSIGSIRMRPYNGSSAGSVQTTVNFSLNPFTLNDTVTSCRLLTPSAVNVSLAAISAGQLPSSGDEVVAGTTSLKLQCDAGVTVWATLTDATTPSNRSDILTLTGASTATGVGLRIYKNTDSTPLKFGPDSPVKGNENQWQLSTGTETSPSVRLYVKYVNTGEGINPGTVNGISTFTFSYQ
B2: TES70 (Toxocara canis), Q9XYV5 (protein)
chain: MISVVLVAIALQISGSYAGACNSINDCGLFETCVNNMCVPDNMGCPMPCQAGQVCVPPNCVAAPAPQPVTTTTAAATTTTSARGRCNANAQCGAFEVCVNGMCQPNNAGCNPPCAANQVCVAPNCVPAPIPPPAQSTTTAPATTRAPPSCPPSWSPFSGHCYYVAVGSFLFNQASDWCTQTNSRPVWFDQSNVGTFGAELYFINVLAASRGVQTYWLGLNRQFGQWVWTNGSPLIFSNWRGSEPDGCCGGNVTCALVNYANPFGQWDDAGCGNIWRNPQGFICKKPLA

Legend:
Assay in all cases: glycan array binding signal (z-score within array); higher = stronger binding
Conditions in all cases: glycan notation: IUPAC condensed, linker removed
Fuc(a1-2)[Gal(a1-3)]Gal = molecular target: Fuc(a1-2)[Gal(a1-3)]Gal
How it was run: (§1)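 Glycan array data were curated from 3228 arrays in the Consortium for Functional Glycomics database and kept only where the protein sequence was available. Glycan names were converted to IUPAC-condensed notation, and columns mapping to the same glycan were averaged. The binding signal is a within-array Z-score, averaged across arrays of the same protein sequence at different concentrations or buffers and across linkers. Negative Z-scores can be read as non-binding.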

[1] = molecular target: Fuc(a1-2)[Gal(a1-4)]Gal(b1-4)GlcNAc
How it was run: as §1

[2] = molecular target: Fuc(a1-2)[GalNAc(a1-3)]Gal(b1-3)GlcNAc
How it was run: as §1

[3] = molecular target: Fuc(a1-3)[Gal(b1-4)]GlcNAc(b1-4)Gal(b1-4)[Fuc(a1-3)]GlcNAc(b1-4)Gal(b1-4)[Fuc(a1-3)]GlcNAc
How it was run: as §1

Gal(a1-3)Gal(b1-4)Glc = molecular target: Gal(a1-3)Gal(b1-4)Glc
How it was run: as §1

Gal(a1-4)Gal(b1-4)GlcNAc = molecular target: Gal(a1-4)Gal(b1-4)GlcNAc
How it was run: as §1

[4] = molecular target: Gal(b1-3)[Fuc(a1-4)]GlcNAc
How it was run: as §1

[5] = molecular target: Gal(b1-3)[GlcNAc(b1-6)]GalNAc
How it was run: as §1

GalNAc(b1-3)GalNAc = molecular target: GalNAc(b1-3)GalNAc
How it was run: as §1

GalNAc(b1-4)GlcNAc = molecular target: GalNAc(b1-4)GlcNAc
How it was run: as §1

GlcNAc(b1-3)Gal = molecular target: GlcNAc(b1-3)Gal
How it was run: as §1

GlcNAc(b1-3)GalNAc = molecular target: GlcNAc(b1-3)GalNAc
How it was run: as §1

[6] = molecular target: GlcNAc(b1-3)[GlcNAc(b1-6)]Gal(b1-4)GlcNAc
How it was run: as §1

Neu5Ac(a2-3)Gal(b1-4)Glc = molecular target: Neu5Ac(a2-3)Gal(b1-4)Glc
How it was run: as §1

[7] = molecular target: Neu5Ac(a2-3)Gal(b1-4)GlcNAc(b1-3)Gal(b1-4)GlcNAc
How it was run: as §1

[8] = molecular target: Neu5Ac(a2-3)Gal(b1-4)GlcNAc(b1-3)Gal(b1-4)[Fuc(a1-3)]GlcNAc
How it was run: as §1

Neu5Ac(b1-6)GalNAc = molecular target: Neu5Ac(b1-6)GalNAc
How it was run: as §1

Fuc(a1-3)GlcNAc = molecular target: Fuc(a1-3)GlcNAc
How it was run: as §1

[9] = molecular target: Gal(b1-3)[Neu5Ac(a2-6)]GalNAc
How it was run: as §1

[10] = molecular target: Gal(b1-4)GlcNAc(b1-6)GalNAc
How it was run: as §1

Glc(b1-4)Glc = molecular target: Glc(b1-4)Glc
How it was run: as §1

[11] = molecular target: GlcNAc(b1-4)[GlcNAc(b1-6)]GalNAc
How it was run: as §1

[12] = molecular target: Man(a1-2)Man(a1-6)[Man(a1-3)]Man(a1-6)[Man(a1-2)Man(a1-2)Man(a1-3)]Man(b1-4)GlcNAc(b1-4)GlcNAc
How it was run: as §1

[13] = molecular target: Neu5Ac(a2-3)Gal(b1-3)GalNAc
How it was run: as §1

[14] = molecular target: Neu5Ac(a2-3)Gal(b1-3)[Neu5Ac(a2-6)]GalNAc
How it was run: as §1

[15] = molecular target: Neu5Ac(a2-6)Gal(b1-4)GlcNAc
How it was run: as §1

[16] = molecular target: Neu5Ac(a2-8)Neu5Ac(a2-3)Gal(b1-4)Glc
How it was run: as §1

[17] = molecular target: Neu5Ac9Ac(a2-6)Gal(b1-4)GlcNAc
How it was run: as §1

Row | Binder | glycan array binding signal (z-score) (Fuc(a1-2)[Gal(a1-3)]Gal) | glycan array binding signal (z-score) [1] | glycan array binding signal (z-score) [2] | glycan array binding signal (z-score) [3] | glycan array binding signal (z-score) (Gal(a1-3)Gal(b1-4)Glc) | glycan array binding signal (z-score) (Gal(a1-4)Gal(b1-4)GlcNAc) | glycan array binding signal (z-score) [4] | glycan array binding signal (z-score) [5] | glycan array binding signal (z-score) (GalNAc(b1-3)GalNAc) | glycan array binding signal (z-score) (GalNAc(b1-4)GlcNAc) | glycan array binding signal (z-score) (GlcNAc(b1-3)Gal) | glycan array binding signal (z-score) (GlcNAc(b1-3)GalNAc) | glycan array binding signal (z-score) [6] | glycan array binding signal (z-score) (Neu5Ac(a2-3)Gal(b1-4)Glc) | glycan array binding signal (z-score) [7] | glycan array binding signal (z-score) [8] | glycan array binding signal (z-score) (Neu5Ac(b1-6)GalNAc) | glycan array binding signal (z-score) (Fuc(a1-3)GlcNAc) | glycan array binding signal (z-score) [9] | glycan array binding signal (z-score) [10] | glycan array binding signal (z-score) (Glc(b1-4)Glc) | glycan array binding signal (z-score) [11] | glycan array binding signal (z-score) [12] | glycan array binding signal (z-score) [13] | glycan array binding signal (z-score) [14] | glycan array binding signal (z-score) [15] | glycan array binding signal (z-score) [16] | glycan array binding signal (z-score) [17]
1 | B1 | -0.551 | -0.657 | -0.567 | -0.507 | -0.565 | -0.527 | -0.578 | 1.08 | 4.47 | -0.391 | 4.21 | 3.86 | 5.83 | -0.498 | 0.462 | 0.05 | -0.298 |  |  |  |  |  |  |  |  |  |  | 
2 | B2 | -0.052 |  |  |  |  |  |  |  |  |  |  |  |  |  |  |  |  | -0.169 | 0.002 | 0.229 | -0.156 | 0.013 | -0.137 | 0.672 | -0.065 | 6.41 | -0.14 | -0.172
